The entries come from a sample that favours hits as a whole.
RBX1-CUL1 inh: inhibitors of human ROC1-CUL1 ubiquitin ligase activity; P62877+Q13616; in vitro K48 di-Ub FRET, acceptor:donor ratio, 45 min; inhibition, % at 10 µM; 140,000 tested, 0.6% active; AID 1347404; in the data active = inhibition above about 25%
Large screens that a line does not name were inactive.

COc1ccc(S(=O)(=O)Nc2cc(Sc3ncn[nH]3)c(O)c3ccccc23)cc1	RBX1-CUL1 inh 97
CN(C)c1nc2nonc2nc1N(C)Cc1cnccn1	none
CCCCOc1ccc(C(=O)C2C(=O)C(=O)N(CCOC)C2c2ccc(CC)cc2)cc1C (stereo not drawn)	RBX1-CUL1 inh 40.6
Cc1ccccc1OCC(=O)Nc1c(C)n[nH]c1C	none
CCOC(=O)c1c(-c2ccco2)csc1NC(=O)CSc1cc(C)c2ccccc2n1	RBX1-CUL1 inh 91
COc1cccc(-c2noc3c2CN(C(=O)NCc2ccco2)CC3)c1	none
CCOc1ccc(NC(=O)c2sc3nc(-c4ccc(OC)cc4)cc(-c4ccc(Cl)cc4)c3c2N)cc1	none
OC(CN1CCN(Cc2ccccc2)CC1)Cn1c2ccc(I)cc2c2cc(I)ccc21 (stereo not drawn)	none
CSc1nsc(SCSc2nc(SC)ns2)n1	RBX1-CUL1 inh 36.1
O=c1oc2c(Sc3ccccc3)cc(O)c(Sc3ccccc3)c2s1	none
CN(Cc1ccccc1)C1(C(=O)N2CCCO2)Cc2ccccc2C1	none
O=C(/C=C/c1cc[n+](CC(=O)c2ccc3cccc4c3c2CC4)cc1)c1ccc2cccc3c2c1CC3	RBX1-CUL1 inh 87
c1ccc(-c2cc(N3CCCCC3)ncn2)cc1	none
CCOC(=O)c1ccc(NC(=O)CCN2C(=O)/C(=C\c3ccc(F)cc3)SC2=S)cc1	none
O=C1C(=C2SCCS2)CC/C1=C\c1ccco1	RBX1-CUL1 inh 73.5
CCC1CCc2c(sc(NC(=O)c3c(C)noc3C)c2C(N)=O)C1 (stereo not drawn)	RBX1-CUL1 inh 74
CC1CCCC(C)N1CC(O)COc1ccc(N)cc1 (stereo not drawn)	none
O=C(Nc1ccc(S(=O)(=O)Nc2ccc(Cl)nn2)cc1)c1ccc(COc2cc(Cl)ccc2Cl)o1	RBX1-CUL1 inh 35.1
CN1C(=O)C(=O)C2c3ccccc3C(=O)c3c(Cl)cc(Cl)c1c32 (stereo not drawn)	RBX1-CUL1 inh 33
CCC(Oc1ccccc1OC)C(=O)N1CCN(c2ccccc2)CC1 (stereo not drawn)	none
COc1ccc(OC)c(-c2cc(Cl)c3c(c2)CC(CNC(=O)[C@H](CC(C)C)NC(C)=O)O3)c1 (stereo partly drawn)	none
O=C1c2ccccc2-c2nc3ccc(Cl)cc3nc21	none
Cn1c(=O)[nH]c(=O)c2c1nc1n2CCCCS1	none
N#CC1C(=N)OC2=C(CCC/C2=C\c2ccccc2Cl)C1c1ccccc1Cl (stereo not drawn)	none
COC(=O)c1ccc(/C=C2\SC(=S)N(CO)C2=O)cc1	none
Cc1ccccc1-c1nnc(SCc2ccccc2Cl)o1	none
CCc1ccc(N2C(=O)/C(=C/c3cccn3-c3ccccc3)C(=O)NC2=S)cc1	none
Cc1cc(NC(=O)c2sc3nc(-c4cccs4)ccc3c2N)ccc1Br	none
COc1cc(/C=C2/C(=O)NN(c3ccc(C)cc3)C2=O)cc(Cl)c1OC	none
COc1ccc(/C=C2/CCCC3=C2OC(=N)C(C#N)C3c2ccc(OC)cc2OC)c(OC)c1 (stereo not drawn)	none
CCOc1ccc(/C=N\Nc2nc(C)c(C(C)=O)s2)cc1	none
COc1ccc(C(=O)C2C(=O)C(=O)N(CCN(C)C)C2c2ccc(OCc3ccccc3)cc2)cc1 (stereo not drawn)	none
CN(Cc1ccccc1)C(=O)C1CCN(C(=O)c2ccccc2F)CC1	none
COC(=O)COc1ccccc1/C=C1\C(=O)NC(=O)N(c2ccc(C34CC5CC(CC(C5)C3)C4)cc2)C1=O	RBX1-CUL1 inh 41
O=C1N=c2ccccc2=C1c1sc(Nc2ccc(Br)cc2)nc1O	none
CCN=C1CC=CC=C(c2ccc3ccccc3n2)C1=O	none
CN(C)c1cc[n+](Cc2ccccn2)cc1	none
CCOc1cccc(CNc2ccc(O)cc2)c1OCc1ccccc1Cl	none
CCOc1cc(/C=C2\C(=O)NC(=O)N(c3ccc(C45CC6CC(CC(C6)C4)C5)cc3)C2=O)c(Br)cc1O	RBX1-CUL1 inh 91
O=C(Nc1ccc2c(c1)OCCO2)C(Sc1ccccc1)c1ccccc1 (stereo not drawn)	none
CCC(=O)NNc1cc(N2CCCC2)nc(N2CCCC2)n1	RBX1-CUL1 inh 74
O=c1c2ccccc2nc(CN2CCN(Cc3ccccc3)CC2)n1-c1ccc(F)cc1	none
O=C(CN1CCN(c2ccc(Cl)cc2)CC1)Nc1ccc(OC(F)(F)Cl)cc1	none
O=C1NC(=S)NC(=O)C1=Cc1ccc(-c2ccccc2Cl)o1	none
N#C/C(=C/C(=O)c1ccccc1)c1ccc([N+](=O)[O-])o1	RBX1-CUL1 inh 85.5
CSc1cccc(NC(=O)COC(=O)c2ccccc2Cl)c1	none
CCOC(=O)C1=C(C)N=c2s/c(=C/c3ccoc3)c(=O)n2C1c1ccc(Cl)cc1 (stereo not drawn)	none
O=c1cc(C2CCN(Cc3cccn3-c3ccccn3)CC2)nc[nH]1	none
C=CCn1c(SCC(=O)Nc2cccc(C(F)(F)F)c2)nc2scc(-c3ccco3)c2c1=O	RBX1-CUL1 inh 34
CCC(NC(=O)c1cc(C)on1)c1ccc(C(C)C)cc1 (stereo not drawn)	none
COC(=O)c1cc2cc(/C=N/N(C)C)oc2[nH]1	none
O=C(CN1C(=O)S/C(=C/c2ccc(O)c(Br)c2)C1=O)Nc1cccc2ccccc12	none
Cc1nc2ccc(NC(=O)c3cc(F)c(F)cc3Cl)cc2s1	none
CCC1NC2(C(=O)N(C)c3ccccc32)C2C(=O)N(Cc3ccccc3)C(=O)C12 (stereo not drawn)	none
CC#CC(=O)N1CCc2[nH]nc(-c3ccc(F)c(F)c3)c2C1	none
Cc1ncc2c(c1-c1noc(-c3n[nH]c4c3CC(C)CC4)n1)CCNC2 (stereo not drawn)	none
CCN(Cc1nccn1C)c1ccc(-c2nc(COC)no2)cn1	none
Cc1cc(OCCOc2ccccc2/C=C2\C(=O)NN(c3ccccc3)C2=O)ccc1Cl	none
CCc1sc(N)[n+](C)c1-c1ccc(OC)cc1	none
O=c1[nH]cccc1-c1ccc[nH]c1=O	none
Cc1cc(/C=C2\C(=O)NC(=S)N(c3ccc(Cl)cc3)C2=O)c(C)n1-c1ccc(Cl)cc1	none
O=S(=O)(Nc1ccc(O)c(Sc2ncn[nH]2)c1)c1ccccc1	none
CCCCN1C(=O)/C(=C\c2ccc(N3CCOCC3)o2)SC1=Nc1ccccc1	none
Cc1c(N=Cc2cc3c(cc2[N+](=O)[O-])OCO3)cccc1[N+](=O)[O-]	RBX1-CUL1 inh 90.7
COc1ccc(NC(=O)CN2C(=O)S/C(=C/c3cccn3-c3ccc(C)c(C)c3)C2=O)cc1	none
Cc1cccc(/C=N/Nc2cc(N3CCCCC3)nc(N3CCCCC3)n2)c1	none
CCOC(=O)C(C)n1cnc2sc(C)c(-c3ccc(OCC)cc3)c2c1=O (stereo not drawn)	none
CCOC(=O)C1=C(C)N(c2ccc(C)cc2)C(=O)/C1=C\c1cccc(OC)c1	none
Cc1ccccc1OC(C)C(=O)Nc1cccc(O)c1 (stereo not drawn)	none
COc1ccccc1/C=C1/C(=O)NN(c2ccc(Br)cc2)C1=O	none
O=C1O/C(=C/Oc2cc(Cl)c(Cl)cc2Cl)c2ccccc21	none
COc1ccc(C2=NN(c3ccccc3)C(c3ccc(F)cc3)C2)cc1OC (stereo not drawn)	none
CC(=O)Nc1ccc(N2CC(C(=O)NCC(C)C)CC2=O)cc1 (stereo not drawn)	none
O=C1c2ccc(Oc3ccc(Cl)cc3)cc2C(=O)N1c1cccc(-c2cnc3ccccc3n2)c1	none
CCn1c(CNC(=O)c2ccc(OC)cc2)nnc1SCC(=O)Nc1ccc(C(=O)OC)cc1	none
COC(=O)[C@@H](NC(=O)c1coc(COc2cccc(F)c2)n1)C(C)C	none
Cc1cccc(-c2nnc(SCCC(=O)N3CCCCCC3)o2)c1	none
C=CCOc1cccc(C2C(C(=O)c3ccc(C)cc3)C(=O)C(=O)N2CCN(CC)CC)c1 (stereo not drawn)	none

Screening results from PubChem BioAssay.
